More than one record can exist for a structure, and the calls need not agree. Active and inactive are the calls of the source. Rule for the calls, unless noted: active = hit-call score of the fitted dose curve at least 0.9, where 1 is the maximum; inactive = score below 0.9.
Key:
[1] = molecular target: Peroxisome proliferator-activated receptor gamma (Homo sapiens) (UniProt P37231); assay: OT_PPARg_PPARgSRC1_1440: Odyssey Thera (OT) 24-hour Protein-Complementation Assay for Peroxisome Proliferator-activated Receptor Gamma/ SRC-1 Co-activator (AID 2283388; active = hit-call score of the fitted dose curve at least 0.9, where 1 is the maximum;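 note: nuclear to cytoplasmic ratio of reconstituted Venus YFP fluorescence in fixed imaged cells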)
Outline: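 Protein-fragment complementation between PPARg and coactivator SRC-1 was measured by fluorescence imaging in transiently transfected HEK293T cells after 24 h treatment. Signal was quantified as N/C ratio in the 488 nm channel, with DMSO as negative control.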

[2] = CEETOX_H295R_11DCORT: CeeTox H295R High-throughput Steroidogenesis Assay for 11-Deoxycortisol (11DCORT) (AID 2283432); settings: actives raise or lower the signal;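 for AC50: 11-deoxycortisol secreted into the medium measured by LC-MS/MS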
Outline: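 H295R cells prestimulated 48 h with 10 uM forskolin, then exposed 48 h to chemical in 0.1% DMSO. 11-Deoxycortisol in medium quantified by HPLC-MS/MS after MTBE extraction; bidirectional fit versus DMSO. MTT viability read in same wells.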

[3] = CEETOX_H295R_OHPREG: CeeTox H295R High-throughput Steroidogenesis Assay for OH-Pregnenolone (OHPREG) (AID 2283434); settings: actives raise or lower the signal
Outline: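 Human adrenal H295R cells were prestimulated 48 h with 10 uM forskolin, then exposed 48 h to chemical in 0.1% DMSO. Medium 17alpha-hydroxypregnenolone was quantified by HPLC-MS/MS after MTBE extraction; bidirectional fitting versus DMSO baseline.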

[4] = CEETOX_H295R_OHPROG: CeeTox H295R High-throughput Steroidogenesis Assay for OH-Progesterone (OHPROG) (AID 2283435); settings: actives raise or lower the signal;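 for AC50: 17alpha-hydroxyprogesterone secreted into medium measured by HPLC-MS/MS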
Outline: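 Secreted 17alpha-hydroxyprogesterone is read by tandem MS from media of forskolin-primed H295R cells dosed with chemical for 48 h. Activity is fitted in both directions against DMSO baseline; cytotoxic concentrations are re-tested diluted.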

[5] = CEETOX_H295R_CORTIC: CeeTox H295R High-throughput Steroidogenesis Assay for Corticosterone (CORTIC) (AID 2283437); settings: actives raise or lower the signal;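 note: corticosterone secreted into medium quantified by mass spectrometry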
Outline: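 H295R cells were prestimulated 48 h with 10 uM forskolin, then exposed 48 h to test chemical in 0.1% DMSO. Medium corticosterone was MTBE-extracted and quantified by HPLC-MS/MS; bidirectional fit versus DMSO baseline.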

[6] = CEETOX_H295R_CORTISOL: CeeTox H295R High-throughput Steroidogenesis Assay for Cortisol (AID 2283438); settings: actives raise or lower the signal;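 note: cortisol secreted into medium quantified by LC-MS/MS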
Outline: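 Human adrenocortical H295R cells (passage ≤10) received test chemicals for 48 h after forskolin priming. Secreted cortisol was measured by LC-MS/MS.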

[7] = CEETOX_H295R_ESTRONE: CeeTox H295R High-throughput Steroidogenesis Assay for Estrone (AID 2283441); settings: actives raise or lower the signal;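 note: estrone secreted into medium measured by LC-MS/MS after dansyl derivatization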
Outline: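 H295R cells; 48 h forskolin (10 uM) prestimulation; 48 h compound exposure, 0.1% DMSO final. Medium estrone: MTBE extraction, dansyl derivatization, HPLC-MS/MS. Bidirectional fit vs DMSO.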

[8] = CEETOX_H295R_PROG: CeeTox H295R High-throughput Steroidogenesis Assay for Progesterone (PROG) (AID 2283442); settings: actives raise or lower the signal;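 for AC50: human H295R adrenal cells primed with 10 µM forskolin before dosing; progesterone secreted into medium by H295R cells measured by HPLC-MS/MS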
Outline: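 Steps: seed H295R cells and let them adhere overnight; prime 48 h with 10 uM forskolin; dose with compound in DMSO at 0.1% final for 48 h; extract medium steroids with MTBE; measure progesterone by LC-MS/MS. MTT viability was run in the same wells.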

[9] = read-out: Tumor necrosis factor receptor superfamily member 6 (Homo sapiens) (UniProt P25445); assay: LTEA_HepaRG_FAS: Life Technologies and Expression Analysis (LTEA) Assay for Fas cell surface death receptor (FAS) using HepaRG (AID 2283447); settings: mRNA level, 48 h; actives raise or lower the signal
Outline: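 Differentiated human HepaRG cells, pre-cultured 48 h, were exposed in duplicate for 48 h to 8-point half-log concentrations (top 100 uM, 0.5% DMSO) in serum-free induction medium; FAS mRNA measured by qRT-PCR, normalized to ACTB/GAPDH/POLR2A, bidirectional fit versus DMSO.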

[10] = read-out: Cyclin Dependent Kinase Inhibitor 1A (CDKN1A), CDKN1A (gene 1026); assay: LTEA_HepaRG_CDKN1A: Life Technologies and Expression Analysis (LTEA) Assay for Cyclin Dependent Kinase Inhibitor 1A (CDKN1A) using HepaRG (AID 2283450); settings: mRNA level, 48 h; actives raise or lower the signal
Outline: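 Read-out is CDKN1A mRNA by TaqMan qRT-PCR, normalized to three housekeeping genes and fitted in both directions against the DMSO baseline. Human HepaRG cells were treated 48 h with test chemicals up to 100 uM in half-log steps, 0.5% DMSO.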

[11] = read-out: catalase (CAT), CAT (gene 847); assay: LTEA_HepaRG_CAT: Life Technologies and Expression Analysis (LTEA) Assay for catalase (CAT) using HepaRG (AID 2283452); settings: mRNA level, 48 h; actives raise or lower the signal;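 for AC50: TaqMan qRT-PCR signal normalized to ACTB GAPDH and POLR2A housekeeping genes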
Outline: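 Differentiated HepaRG cells in serum-free induction medium were dosed 48 h in duplicate, eight half-log concentrations from 100 uM in 0.5% DMSO. Transcript measured by TaqMan qRT-PCR, normalised to ACTB/GAPDH/POLR2A, fitted bidirectionally against DMSO.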

[12] = read-out: flavin-containing dimethylaniline monooxygenases 3 (FMO3), FMO3 (gene 2328); assay: LTEA_HepaRG_FMO3: Life Technologies and Expression Analysis (LTEA) Assay for flavin-containing dimethylaniline monooxygenases 3 (FMO3) using HepaRG (AID 2283453); settings: mRNA level, 48 h; actives raise or lower the signal;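 for AC50: FMO3 transcript by TaqMan qRT-PCR normalized to ACTB GAPDH and POLR2A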
Outline: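 HepaRG, 48 h exposure, 8-pt half-log series from 100 uM, 0.5% DMSO vehicle, duplicates; FMO3 transcript by Fluidigm TaqMan qRT-PCR, housekeeping-normalized; gain/loss fit vs DMSO.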

[13] = read-out: Cytochrome P450 (CYP1A1), CYP1A1 (gene 1543); assay: LTEA_HepaRG_CYP1A1: Life Technologies and Expression Analysis (LTEA) Assay for Cytochrome P450 (CYP1A1) using HepaRG (AID 2283454); settings: mRNA level, 48 h; actives raise or lower the signal
Outline: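 HepaRG, 48 h post-plating switched to serum-free induction medium; 8-pt conc-response (top 100 uM, half-log, 0.5% DMSO), duplicates, 48 h. Lysis in RLT, TaqMan qRT-PCR for CYP1A1; gain or loss vs DMSO.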

[14] = read-out: CFLAR gene, CFLAR (gene 8837); assay: LTEA_HepaRG_CFLAR: Life Technologies and Expression Analysis (LTEA) Assay for CFLAR gene using HepaRG (AID 2283455); settings: mRNA level, 48 h; actives raise or lower the signal
Outline: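 HepaRG cells were plated for 48 h, switched to serum-free induction medium, then exposed in duplicate for 48 h to 8 concentrations (top 100 uM, half-log steps, 0.5% DMSO). CFLAR mRNA was measured by qRT-PCR, normalized to ACTB, GAPDH and POLR2A.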

[15] = read-out: Forkhead box O1 (FOXO1), FOXO1 (gene 2308); assay: LTEA_HepaRG_FOXO1: Life Technologies and Expression Analysis (LTEA) Assay for Forkhead box O1 (FOXO1) using HepaRG (AID 2283456); settings: mRNA level, 48 h; actives raise or lower the signal
Outline: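 Differentiated human HepaRG cells in serum-free induction medium were exposed in duplicate for 48 h to eight half-log concentrations (top 100 uM, 0.5% DMSO). FOXO1 mRNA was measured by TaqMan qRT-PCR, normalised to ACTB, GAPDH and POLR2A, and fitted bidirectionally against DMSO.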

[16] = read-out: Fatty acid synthase (Homo sapiens) (UniProt P49327); assay: LTEA_HepaRG_FASN: Life Technologies and Expression Analysis (LTEA) Assay for Fatty Acid Synthase (FASN) using HepaRG (AID 2283448); settings: mRNA level, 48 h; actives raise or lower the signal
Outline: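 Transcript-level assay: HepaRG liver cells are treated for 48 h across an eight-point range topping at 100 uM, and FASN mRNA, normalized to three housekeeping genes, is compared with DMSO controls in both directions.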

[17] = read-out: Cyclin D2 (CCND2), CCND2 (gene 894); assay: LTEA_HepaRG_CCND2: Life Technologies and Expression Analysis (LTEA) Assay for Cyclin D2 (CCND2) using HepaRG (AID 2283449); settings: mRNA level, 48 h; actives raise or lower the signal;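 note: CCND2 transcript measured by TaqMan qRT-PCR and normalised to three housekeeping genes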
Outline: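 Differentiated human HepaRG cells were exposed for 48 h in serum-free induction medium to eight half-log concentrations topping at 100 uM (0.5% DMSO vehicle). CCND2 mRNA was quantified by TaqMan qRT-PCR, normalised to ACTB, GAPDH and POLR2A, and fitted bidirectionally against DMSO.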

[18] = read-out: Cyclin D1 (CCND1), CCND1 (gene 595); assay: LTEA_HepaRG_CCND1: Life Technologies and Expression Analysis (LTEA) Assay for Cyclin D1 (CCND1) using HepaRG (AID 2283451); settings: mRNA level, 48 h; actives raise or lower the signal
Outline: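 HepaRG plated 48 h, medium switched to serum-free induction medium, chemicals added in duplicate (top 100 uM, half-log steps, 0.5% DMSO) for 48 h, cells lysed, RNA measured by TaqMan qRT-PCR.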

[19] = CEETOX_H295R_ANDR: CeeTox H295R High-throughput Steroidogenesis Assay for Androstenedione (ANDR) (AID 2283436); settings: actives raise or lower the signal
Outline: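 H295R human adrenal cells (passages ≤10) were exposed to test chemicals for 48 h; androstenedione in medium was MTBE-extracted and quantified by HPLC-MS/MS against a 7-point standard curve. Bidirectional fitting used DMSO as baseline.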

[20] = CEETOX_H295R_TESTO: CeeTox H295R High-throughput Steroidogenesis Assay for Testosterone (TESTO) (AID 2283457); settings: actives raise or lower the signal;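 for AC50: cells exposed to chemicals for 48 h before medium collection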
Outline: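 H295R, passage ≤10, 48 h dosing; media extracted with MTBE → HPLC-MS/MS for testosterone; 7-pt standard curve sets LLOQ/ULOQ; bidirectional fit vs DMSO; MTT viability same wells.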

Measured: AC50

Chain of Peroxisome proliferator-activated receptor gamma (Homo sapiens) (P37231 whole entry, looked up, the tested form may be a part): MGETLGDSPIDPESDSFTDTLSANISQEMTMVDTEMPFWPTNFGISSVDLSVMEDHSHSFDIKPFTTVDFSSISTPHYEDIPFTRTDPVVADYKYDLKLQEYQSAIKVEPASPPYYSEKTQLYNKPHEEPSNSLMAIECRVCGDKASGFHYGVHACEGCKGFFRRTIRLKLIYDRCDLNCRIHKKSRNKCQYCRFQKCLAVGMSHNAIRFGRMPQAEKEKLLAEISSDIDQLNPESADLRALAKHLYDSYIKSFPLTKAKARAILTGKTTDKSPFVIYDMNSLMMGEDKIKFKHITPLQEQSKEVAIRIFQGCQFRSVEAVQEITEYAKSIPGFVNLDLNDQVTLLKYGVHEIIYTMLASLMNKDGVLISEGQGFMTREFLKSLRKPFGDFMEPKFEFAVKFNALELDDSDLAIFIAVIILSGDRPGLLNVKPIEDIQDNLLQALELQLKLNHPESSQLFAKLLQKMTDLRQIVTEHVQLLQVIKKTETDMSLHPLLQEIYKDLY
Chain of Fatty acid synthase (Homo sapiens) (P49327 whole entry, looked up): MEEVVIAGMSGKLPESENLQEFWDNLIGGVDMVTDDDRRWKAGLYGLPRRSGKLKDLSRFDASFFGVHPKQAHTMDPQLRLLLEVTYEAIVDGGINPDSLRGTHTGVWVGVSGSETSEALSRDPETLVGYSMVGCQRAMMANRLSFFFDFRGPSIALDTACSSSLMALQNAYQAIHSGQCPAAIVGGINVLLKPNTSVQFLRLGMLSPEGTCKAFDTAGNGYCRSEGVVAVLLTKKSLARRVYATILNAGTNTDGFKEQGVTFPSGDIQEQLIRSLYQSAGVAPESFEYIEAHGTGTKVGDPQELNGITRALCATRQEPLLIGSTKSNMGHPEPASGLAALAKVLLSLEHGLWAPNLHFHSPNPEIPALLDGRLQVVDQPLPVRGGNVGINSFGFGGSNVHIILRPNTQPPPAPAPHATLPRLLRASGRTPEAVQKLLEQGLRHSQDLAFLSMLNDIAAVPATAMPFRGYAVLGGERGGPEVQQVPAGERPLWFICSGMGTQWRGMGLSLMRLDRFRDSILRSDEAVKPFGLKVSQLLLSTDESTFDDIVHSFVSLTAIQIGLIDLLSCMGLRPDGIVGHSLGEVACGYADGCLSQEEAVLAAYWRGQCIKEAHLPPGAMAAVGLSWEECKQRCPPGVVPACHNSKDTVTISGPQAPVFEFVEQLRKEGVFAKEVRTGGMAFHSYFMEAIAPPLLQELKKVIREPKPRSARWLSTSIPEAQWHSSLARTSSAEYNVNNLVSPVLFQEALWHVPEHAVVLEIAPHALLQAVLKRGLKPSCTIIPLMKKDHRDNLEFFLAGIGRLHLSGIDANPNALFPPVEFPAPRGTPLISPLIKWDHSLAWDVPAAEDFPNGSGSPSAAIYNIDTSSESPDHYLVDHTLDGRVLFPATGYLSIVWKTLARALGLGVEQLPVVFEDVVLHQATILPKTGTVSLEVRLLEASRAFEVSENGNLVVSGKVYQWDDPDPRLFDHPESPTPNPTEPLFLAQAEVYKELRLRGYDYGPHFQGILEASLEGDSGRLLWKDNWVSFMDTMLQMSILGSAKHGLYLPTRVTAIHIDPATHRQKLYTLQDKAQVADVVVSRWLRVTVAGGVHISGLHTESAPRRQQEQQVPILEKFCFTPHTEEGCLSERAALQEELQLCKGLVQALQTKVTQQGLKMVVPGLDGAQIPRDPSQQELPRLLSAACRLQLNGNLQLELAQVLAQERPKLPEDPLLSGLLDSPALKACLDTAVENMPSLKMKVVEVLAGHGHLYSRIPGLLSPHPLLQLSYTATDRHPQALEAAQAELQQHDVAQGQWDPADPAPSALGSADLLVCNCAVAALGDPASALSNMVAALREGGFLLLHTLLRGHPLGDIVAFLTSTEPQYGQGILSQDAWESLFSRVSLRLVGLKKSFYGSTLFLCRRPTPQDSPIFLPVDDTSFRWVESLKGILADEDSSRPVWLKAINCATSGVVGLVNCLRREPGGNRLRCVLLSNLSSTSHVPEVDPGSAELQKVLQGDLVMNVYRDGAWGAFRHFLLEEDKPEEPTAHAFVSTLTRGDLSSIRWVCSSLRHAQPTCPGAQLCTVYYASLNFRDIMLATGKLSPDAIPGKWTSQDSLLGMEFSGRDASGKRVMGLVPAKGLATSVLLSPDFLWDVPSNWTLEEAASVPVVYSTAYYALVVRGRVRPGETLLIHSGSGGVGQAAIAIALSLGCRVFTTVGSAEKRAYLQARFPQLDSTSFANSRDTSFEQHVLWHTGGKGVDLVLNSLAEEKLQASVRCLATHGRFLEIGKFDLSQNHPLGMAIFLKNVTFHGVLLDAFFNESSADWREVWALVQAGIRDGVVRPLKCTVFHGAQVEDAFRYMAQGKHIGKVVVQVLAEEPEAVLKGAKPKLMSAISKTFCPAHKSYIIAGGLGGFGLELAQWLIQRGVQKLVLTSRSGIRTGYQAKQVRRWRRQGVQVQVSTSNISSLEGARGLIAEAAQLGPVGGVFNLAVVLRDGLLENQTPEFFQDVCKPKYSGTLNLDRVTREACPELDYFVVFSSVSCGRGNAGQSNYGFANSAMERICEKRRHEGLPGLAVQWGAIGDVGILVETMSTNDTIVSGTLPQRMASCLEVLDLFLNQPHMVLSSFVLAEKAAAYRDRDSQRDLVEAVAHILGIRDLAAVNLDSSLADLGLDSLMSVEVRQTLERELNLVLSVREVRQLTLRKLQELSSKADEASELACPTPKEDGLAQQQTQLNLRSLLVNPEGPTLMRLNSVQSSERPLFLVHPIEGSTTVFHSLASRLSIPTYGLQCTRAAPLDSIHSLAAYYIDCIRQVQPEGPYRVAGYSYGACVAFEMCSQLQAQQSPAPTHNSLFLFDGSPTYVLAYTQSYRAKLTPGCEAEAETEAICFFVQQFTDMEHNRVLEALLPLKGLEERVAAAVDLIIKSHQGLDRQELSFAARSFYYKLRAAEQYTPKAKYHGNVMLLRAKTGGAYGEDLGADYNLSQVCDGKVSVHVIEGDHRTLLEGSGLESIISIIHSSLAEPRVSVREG

Oc1cccc(O)c1
not listed: [16] | [17] | [18] | [19] | [20]
inactive: all other assays above

COC(=O)CCCCC(=O)OC
not listed: [7] | [17] | [18] | [19] | [20]
inactive: all other assays above

O=C1OC2(c3ccccc31)c1cc(Br)c(O)c(Br)c1Oc1c2cc(Br)c(O)c1Br
active: [1] 73.1 µM

CCOC(=O)CC(O)(CC(=O)OCC)C(=O)OCC
inactive: [1] | [9] | [16] | [17] | [10] | [18] | [11] | [12] | [13] | [14] | [15]

CN(C)C=O
inactive: [1] | [9] | [16] | [17] | [10] | [11] | [12] | [13] | [14] | [15]

CC[C@H](C)[C@@H](C(=O)O)n1sc2ccccc2c1=O
inactive: [1] | [9] | [16] | [17] | [10] | [11] | [12] | [14] | [15]
active: [13] 50 µM

O=C(O)c1ccccc1C(c1ccc(O)cc1)c1ccc(O)cc1
active: [2] 25 µM | [4] 7.38 µM | [8] 10.2 µM
not listed: [16] | [17] | [18]
inactive: all other assays above

O=[N+]([O-])c1ccc(O)cc1
active: [4] 27.3 µM | [13] 78.2 µM
inactive: [1] | [3] | [8] | [9] | [17] | [10] | [11] | [12] | [13] | [14] | [15]

CN1CCC[C@H]1c1cccnc1
active: [13] 70.6 µM
not listed: [2] | [5] | [6] | [16] | [19] | [20]
inactive: all other assays above

O=C(O)Cc1cc(I)c(Oc2cc(I)c(O)c(I)c2)c(I)c1
inactive: [9] | [13]
active: [1] 11.8 µM | [16] 60.2 µM | [10] 33.5 µM | [11] 45.4 µM | [12] 58.1 µM | [14] 33.5 µM | [15] 50.7 µM

CCCCCCCCCCCCc1ccccc1S(=O)(=O)O
active: [9] 50 µM | [16] 74.5 µM | [11] 88.9 µM | [12] 83.3 µM | [13] 30.6 µM | [15] 88.4 µM
inactive: [1] | [17] | [10] | [18] | [14]

Cc1ccc(S(=O)(=O)O)c(C)c1
inactive: [1]

c1ccc2c(c1)ccc1ccccc12
active: [2] 55.9 µM | [3] 27.2 µM | [4] 55.1 µM | [13] 50 µM | [20] 56.2 µM
not listed: [6] | [7] | [16] | [18] | [19]
inactive: all other assays above

C#C[C@]1(O)CC[C@H]2[C@@H]3CCC4=CC(=O)CC[C@@H]4[C@H]3CC[C@@]21C
inactive: [1] | [5] | [9] | [17] | [10] | [12] | [13] | [14] | [15]

C[C@@H]1C[C@H]2[C@@H]3CCC4=CC(=O)C=C[C@]4(C)[C@@]3(F)[C@@H](O)C[C@]2(C)[C@@]1(O)C(=O)COP(=O)(O)O
not listed: [16] | [19] | [20]
inactive: all other assays above

Nc1cccc2c(N)cccc12
active: [2] 5 µM | [4] 1.78 µM | [6] 5 µM | [8] 2.44 µM | [16] 18.3 µM | [13] 9 µM
not listed: [17] | [18]
inactive: all other assays above

CCCOC(=O)c1ccc(O)cc1
active: [2] 35.4 µM | [3] 24.4 µM | [4] 7.73 µM | [6] 79.4 µM | [8] 5.71 µM
not listed: [16] | [18] | [19] | [20]
inactive: all other assays above
